Assay results as given in ChEMBL document CHEMBL1201862, “PubChem BioAssay data set” (2004).
Among all 400,000 compounds or so, about 2,100 (0.53%) were called active. Another 14% or so got no clear call; they are omitted. How the calls were made is not given here. The list comes from a sample in which actives are over-represented; it also holds similar structures and randomly drawn compounds.

Each compound was assayed against Ataxin-2 (Homo sapiens) (UniProt Q99700) (assay: qHTS for Inhibitors of ATXN expression.).
Assay type: functional

Chain of Ataxin-2 (Homo sapiens) (Q99700 whole entry): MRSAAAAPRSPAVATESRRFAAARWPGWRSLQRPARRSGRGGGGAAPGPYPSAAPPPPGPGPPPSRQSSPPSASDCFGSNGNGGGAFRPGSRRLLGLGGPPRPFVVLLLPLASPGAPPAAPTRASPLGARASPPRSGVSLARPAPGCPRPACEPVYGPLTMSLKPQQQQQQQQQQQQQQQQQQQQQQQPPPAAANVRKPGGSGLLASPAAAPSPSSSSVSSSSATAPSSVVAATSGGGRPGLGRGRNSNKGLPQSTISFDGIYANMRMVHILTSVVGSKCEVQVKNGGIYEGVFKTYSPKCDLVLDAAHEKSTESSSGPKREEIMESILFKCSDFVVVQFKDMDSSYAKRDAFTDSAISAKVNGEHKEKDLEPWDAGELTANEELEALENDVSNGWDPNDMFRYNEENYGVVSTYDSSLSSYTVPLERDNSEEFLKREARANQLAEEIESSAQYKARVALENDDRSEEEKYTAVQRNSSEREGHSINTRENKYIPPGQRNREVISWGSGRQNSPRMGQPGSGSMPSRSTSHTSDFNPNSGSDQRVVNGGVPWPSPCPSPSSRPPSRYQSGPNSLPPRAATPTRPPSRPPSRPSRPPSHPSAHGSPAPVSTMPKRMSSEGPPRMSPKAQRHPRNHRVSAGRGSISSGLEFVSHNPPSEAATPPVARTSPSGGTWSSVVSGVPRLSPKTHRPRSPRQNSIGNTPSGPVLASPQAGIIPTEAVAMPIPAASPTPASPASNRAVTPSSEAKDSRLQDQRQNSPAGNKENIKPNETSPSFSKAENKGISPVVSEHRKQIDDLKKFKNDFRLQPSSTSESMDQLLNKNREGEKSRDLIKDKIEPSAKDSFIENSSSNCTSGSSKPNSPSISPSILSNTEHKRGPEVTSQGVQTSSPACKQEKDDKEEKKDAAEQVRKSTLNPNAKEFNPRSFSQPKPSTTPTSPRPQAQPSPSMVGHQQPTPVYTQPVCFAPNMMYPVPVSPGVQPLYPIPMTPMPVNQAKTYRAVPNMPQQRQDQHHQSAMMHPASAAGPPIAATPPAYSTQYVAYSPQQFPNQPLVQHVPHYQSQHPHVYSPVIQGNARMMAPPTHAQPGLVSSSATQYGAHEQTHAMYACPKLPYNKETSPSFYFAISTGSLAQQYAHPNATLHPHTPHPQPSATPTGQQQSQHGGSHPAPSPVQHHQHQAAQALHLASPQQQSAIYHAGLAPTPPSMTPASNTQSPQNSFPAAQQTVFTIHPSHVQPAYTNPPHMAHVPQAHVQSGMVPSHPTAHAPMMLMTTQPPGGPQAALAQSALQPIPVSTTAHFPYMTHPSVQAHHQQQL

| Compound | Potency |
| --- | --- |
| CCN(CC)C(=O)c1cccc(-c2csc(C(C)(O)c3cccc(OC)c3)n2)c1 (stereo unspecified) | 35.5 µM (active) |
| Cc1ccccc1-c1nc(C#N)c(N2CCCCC2)o1 | inactive |
| Cc1cc(NCCCOC(C)C)n2c(nc3ccccc32)c1C#N | inactive |
| C=CCN1C(=O)/C(=C/c2ccc(O)cc2)S/C1=N/c1nccs1 | inactive |
| COc1ccccc1C(=O)Nc1cccc(N2CCC(NCc3cnn(-c4ccccc4)n3)CC2)c1 | 28.2 µM (active) |
| CCN(CC)c1ccc(/C=N\NC(=O)c2cccc3cc[nH]c23)cc1 | inactive |
| Nc1ccc2nc3c(=O)n(CCc4ccccc4)c(=O)[nH]c3nc2c1 | inactive |
| Cc1cc(C(C)(C)C)n2nc(C)c(-c3ccccc3)c2n1 | inactive |
| CN(C)CCN/C=C1/C(=O)N(Cc2ccccc2)C(=O)c2ccccc21 | inactive |
| COc1ccc(-n2cc(-c3ccccc3)c3c(NN4CCOCC4)ncnc32)cc1 | inactive |
| C#Cc1cccc(Nc2nc(NC(C)C)nc3ccsc23)c1 | 28.2 µM (active) |
| Cc1ccccc1CNC(=O)c1ccccc1NS(C)(=O)=O | inactive |
| CCS(=O)(=O)c1nc(S(=O)(=O)c2ccc(C)cc2)c(N2CCN(C)CC2)s1 | inactive |
| O=C(N/N=C/c1ccc(N2CCOCC2)cc1)c1ccccc1OCCOc1ccccc1 | inactive |
| COc1cc(/C=C2\SC(c3ccccc3)=NC2=O)cc(Cl)c1O | inactive |
| COc1ccc(-n2c(N)c(C(=O)NCc3ccco3)c3nc4ccccc4nc32)cc1OC | inactive |
| CCCCCn1c(CCNC(=O)c2cccc(C)c2)nc2ccccc21 | 31.6 µM (active) |
| Cc1nccc2cc3[nH]c4ccccc4c3cc12 | inactive |
| COCCCNCCCCSc1ccc(Cl)cc1 | inactive |
| CC1=C(C(=O)Nc2nc3ccccc3s2)C(c2ccco2)C(C#N)=C(SCC(=O)NC2CCCCC2)N1 (stereo unspecified) | inactive |
| N#CC1=C(N)Oc2cc(O)c(Cl)cc2C1c1cccnc1 (stereo unspecified) | inactive |
| Cc1n[nH]c(-c2cccnc2)c1N=NN(C)C | 23.8 µM (active) |
| CCOc1ccc(CN2CCCC(N3CCN(c4ccc(OC)cc4)CC3)C2)cc1 (stereo unspecified) | inactive |
| CCSc1nnc(NC(=O)CSc2nc3c(cc2C#N)CCCC3)s1 | inactive |

| Compound | Potency |
| --- | --- |
| O=S(=O)(NN=C(NS(=O)(=O)c1ccccc1)c1ccccc1)c1ccccc1 | inactive |
| Cc1ccn2c(Nc3ccccc3C)c(-c3ccc(N4CCOCC4)cc3)nc2c1 | 35.5 µM (active) |
| Nc1c(Cl)c(Cl)nc(C(=O)OCC(=O)NCc2ccccc2)c1Cl | inactive |
| OCC1(CC2CCCCO2)CCN(Cc2ccccc2-c2ccco2)CC1 (stereo unspecified) | inactive |
| Cc1ccc(S(=O)(=O)c2nnn3c2nc(NC2CCN(Cc4ccccc4)CC2)c2ccccc23)cc1C | 39.8 µM (active) |
| COc1ccc(-c2ccc(CN3C(C)C(=O)N(Cc4cn(CCC5OCCO5)nn4)CCS3(=O)=O)cc2)cc1 (stereo unspecified) | 35.5 µM (active) |
| CCN(CC)CCCNC(=O)CSc1nc(C)cc(C)n1 | inactive |
| COc1ccc(Cn2cc(C(=O)c3ccc(C)cc3)c(=O)c3cc(OC)c(OC)cc32)cc1 | 11.2 µM (active) |
| COc1cc2c(cc1NC(=O)C(Cl)Cl)-c1ccc(NC(=O)C(Cl)Cl)cc1C2 | 16.8 µM (active) |
| O=C(CN1C(=O)c2ccccc2C1=O)NCc1ccc(N2CCOCC2)cc1 | inactive |
| CCOc1cccc(/C=N/NC(=O)c2cc(-c3cccn3C)[nH]n2)c1O | inactive |
| Cc1cccc(C)c1OCCn1c(C2CC(=O)N(Cc3ccc(F)cc3)C2)nc2ccccc21 (stereo unspecified) | 39.8 µM (active) |
| CC1CCN(S(=O)(=O)N2CCN(C(=O)c3ccc4c(c3)OCO4)CC2)CC1 | inactive |
| CC[C@@H](C)[C@H](NC(=O)OC(C)(C)C)c1nnc(S(=O)(=O)Cc2cc(C)ccc2C)o1 | 39.8 µM (active) |
| CN1C(=O)c2ccc(N3CCCC3)cc2C1=O | inactive |
| O=C(CN(C(=O)CNC(=O)c1cccs1)c1ccccc1)NC1CCCCC1 | inactive |
| Cc1ccc(CN2CCSCC2)cc1 | inactive |
| CN1CCc2c(sc3c2C(=O)NC(/C=C\c2ccccc2)N3)C1 (stereo unspecified) | inactive |
| C=CCNc1nnc(SC2CC(=O)N(c3ccc(OC)cc3)C2=O)s1 (stereo unspecified) | 39.8 µM (active) |
| O=C(Nc1ccc(C(F)(F)F)cc1)c1cc(S(=O)(=O)NC2CCCCCC2)ccc1F | 35.5 µM (active) |
| COCCCNC(=O)c1c(N)n(-c2cccc(S(N)(=O)=O)c2)c2nc3ccccc3nc12 | inactive |
| CC(=O)N1CCSc2ccc(S(=O)(=O)N3CCC(C)CC3)cc21 | inactive |
| Cc1cc(C(=O)O)ccc1-c1ccc(/C=C2\NC(=O)N(Cc3ccccc3Cl)C2=O)o1 | inactive |
| CN1CCCC(OC(=O)c2cc(Cl)cc(Cl)c2)C1 (stereo unspecified) | inactive |

| Compound | Potency |
| --- | --- |
| Clc1ccc2[nH]c3c(c2c1)CNCC3 | inactive |
| Cc1ccc(-n2c(Cl)c(Cl)nc(Cl)c2=O)cc1 | 4.74 µM (active) |
| CCN1CCN(c2ccc(S(=O)(=O)N3CCCCC3)cc2NC(=O)c2ccc([N+](=O)[O-])o2)CC1 | 28.2 µM (active) |
| O=C(OCc1ccccc1)c1ccc(NCc2cc(O)ccc2O)cc1 | 8.91 µM (active) |
| Cn1c(-c2c(N)n(C3CCCC3)c3nc4ccccc4nc23)nc2ccccc21 | inactive |
| O=C1c2cccc3cccc(c23)C(=O)C1(O)O | 15 µM (active) |
| COc1ccc(C(=O)OCC(=O)N2CCOCC2)cc1S(=O)(=O)N1CCOCC1 | inactive |
| CCCCN(CCCC)C(=O)C[n+]1cccc(/C=N/O)c1 | inactive |
| O=C(O)CN1C(=O)/C(=C\c2cccc(OCc3ccc(Cl)cc3)c2)SC1=S | inactive |
| O=S(=O)(c1ccc(S)nc1)N1CCCCCC1 | inactive |
| CN(C)c1ncc(C2=C(Cl)C(=O)C(N3CCCC3)=C(Cl)C2=O)s1 | 25.1 µM (active) |
| Cc1ccc(-c2nnn(CC(=O)N(c3cccc(F)c3)C(C(=O)NC(C)(C)C)c3ccco3)n2)o1 (stereo unspecified) | inactive |
| Cc1cccn2c(=O)c3cc(C(=O)O)n(C)c3nc12 | inactive |
| COC(=O)c1cnc(SCc2ccc(Cl)cc2)n1C | inactive |
| CCN(CC)c1ccc2cc(C(N)=O)c(=N)oc2c1 | inactive |
| C=CC[C@H](CC(=O)N(CCO)Cc1ccccc1)C(=O)N[C@H](COC(=O)[C@@H](CC=C)CC(=O)OC(C)(C)C)Cc1ccccc1 | 35.5 µM (active) |
| Cc1ccc(Nc2nc(N)nc(CCl)n2)cc1 | 4.74 µM (active) |
| Oc1ccc(N=Nc2n[nH]c(-c3ccc(Cl)cc3)n2)cc1 | 35.5 µM (active) |
| COc1ccc(CNC(=O)C[S+]([O-])Cc2nc(-c3ccc(C)cc3)oc2C)cc1 (stereo unspecified) | inactive |
| C=CC[C@H](CC(=O)N(CCO)Cc1ccccc1)C(=O)NC[C@@H](OC(=O)[C@@H](CC=C)Cc1ccc(F)cc1)c1ccccc1 | 28.2 µM (active) |
| N=c1c(C(=O)NC2CCCC2)cc2c(=O)n3ccccc3nc2n1CC1CCCO1 (stereo unspecified) | inactive |
| Oc1nc2ccccc2nc1/C=C/c1ccc(Cl)cc1 | inactive |
| CN1CCN(C(=O)CN(C2CCCCC2)S(=O)(=O)c2ccccc2)CC1 | inactive |
| COc1ccc(C(=O)c2oc3ccccc3c2NC(=O)c2ccc(F)cc2)cc1 | inactive |

| Compound | Potency |
| --- | --- |
| O=C(/C=C/c1cn(CC(O)CN2CCCCCC2)c2ccccc12)c1ccc(Br)cc1 (stereo unspecified) | inactive |
| Cc1c(-c2ccccc2)c(=O)oc2cc(O)ccc12 | inactive |
| COC(=O)c1ccc(COc2ccccc2OC)o1 | inactive |
| C=CCNC(=O)CSc1ncc2c(n1)-c1c(csc1SC)CC2 | inactive |
| Clc1cccc(N2CCN(Cc3nnc(-c4ccccc4)o3)CC2)c1 | inactive |
| C/C(=N\NC(=O)c1ccc(-n2cnnn2)cc1)c1ccc(Cl)cc1 | inactive |
| CCN(CCn1cccn1)C(=O)CC1C(=O)NCCN1Cc1ccc(F)cc1 (stereo unspecified) | inactive |
| O=C(NCc1ccccc1)c1cnc2ccccc2c1O | inactive |
| CN1CCN(C(=O)CCN2C(=O)/C(=C\c3ccc(F)cc3)SC2=S)CC1 | 39.8 µM (active) |
| CCOC(=O)c1cc2c(=O)n3ccccc3nc2n(Cc2ccco2)/c1=N\C(=O)c1ccccc1Br | inactive |
| COc1ccc(N2C3=C(C(=O)CC(C)(C)C3)C(c3cnn(C)c3)C3=C2CC(C)(C)CC3=O)cc1 | inactive |
| Cc1ccc(-n2nc3c(N4CCCC(C(=O)NCCc5ccccc5)C4)nnc(C)c3c2C)cc1 (stereo unspecified) | 20 µM (active) |
| COc1ccc(C(=O)c2sc(Nc3ccccc3)nc2N)cc1OC | inactive |
| CCCCCCn1c(=O)n2n(c1=O)[C@@H]1CN(S(=O)(=O)c3ccc(C)cc3)C[C@]1(O)[C@@H](OC(=O)NCc1ccccc1)C2 | 28.2 µM (active) |
| CC1=C(C(=O)N(C(C)C)C(C)C)CC(CC(=O)NCc2cccc3ccccc23)C(=O)N1CCC1=CCCCC1 (stereo unspecified) | 39.8 µM (active) |
| CN(C)c1ccc(C2C3CCCc4ccccc4C3=NN2C)cc1 (stereo unspecified) | inactive |
| COc1ccccc1NC(=O)CCC(=O)OC(C)C(=O)c1ccccc1 (stereo unspecified) | inactive |
| CCCn1c(=N)c(C#N)cc2c(=O)n3ccccc3nc21 | inactive |
| Cc1noc(C)c1-c1nnc(-c2ccc(OC(F)(F)F)cc2)o1 | inactive |
| COc1ccc(Nc2nc3c(C)cccc3cc2C#N)cc1 | inactive |
| Cc1ccc(CNC(=O)Cn2ncn3cccc3c2=O)cc1 | inactive |
| Brc1ccc2ncc(Br)cc2c1 | inactive |
| CC(C)c1cc(N2CCOCC2)n2ncc(-c3ccccc3)c2n1 | inactive |
| Oc1ccc(-c2onc3ccc(Cl)cc23)cc1 | inactive |
